Screening data (PubChem)
EBV LMP1 NFkB – EBV LMP1-driven NF-kappaB luciferase reporter inhibitors, primary screen, cell-based, luminescence, single point. 350,000 compounds, 0.69% hits. AID 504558, 2011. inhibition, % at 12.5 µM. LMP1-induced NF-kappaB luciferase reporter cells; in the data active = inhibition above about 41%; inconclusive = no clear call, values can overlap the other calls
HSP90 inh – HSP90 inhibitors, primary screen, cell lysate, luminescence | Heat shock protein HSP 90 (rabbit reticulocyte lysate; luciferase refolding) | Rabbit reticulocyte lysate, luciferase refolding luminescence, 3 h | inhibition, % at 5.6 µM | 290,000 compounds, 0.91% hits | AID 1789, 2009;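 active = inhibition above the screen-wide mean plus 3 SD, computed separately per campaign, cut at about 16% in these data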;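 note: inhibitors lower the luminescence because luciferase stays unfolded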
HSF1 inhib – HSF1 inhibitors in luciferase reporter cells, primary screen, cell-based, NIH3T3, luminescence | NIH3T3-HGL HSE-luciferase, MG132-induced, luminescence 8 h; stronger effect = lower value | activity change, negative = inhibition, % at 7.5 µM (by protocol) | 300,000 compounds, 0.77% hits | AID 2098, 2009;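 active = more than half of replicate wells show activity change below -50%, luminescence cut by over half; inconclusive = some wells, but at most half, below -50%; inactive = no replicate well below -50%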;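 note: luciferase reports HSF-1 transcriptional activity via heat shock element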
HSF-1 act – HSF-1 activators, primary screen, NIH3T3-HGL cells, MG132 stress, luminescence, single point; NIH3T3-HGL HSF-1 luciferase reporter, 8 h; 100% = twice DMSO control signal; AID 504408, 2011; activation, % at 9 µM; 300,000 compounds, 1.7% hits;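 active = mean replicate activation of at least 50% with a set share of replicates each reaching 50%; inconclusive = only one of those two conditions met; inactive = mean below 50% and too few replicates reaching it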
TWEAK-Fn14 inh – inhibitors of TWEAK-Fn14 signaling, primary screen, luciferase reporter cells, uHTS; TWEAK-stimulated Fn14 reporter cells, luciferase luminescence, 8 h; inhibition, % at 10 µM; 360,000 compounds, 2% hits; AID 1159606, 2016; in the data active = inhibition above about 50%
TROY signal inh – inhibitors of TROY-driven NF-kB signaling, primary screen, Q293 LMP1-TROYcd cells, NF-kB luciferase, uHTS. Q293 LMP1-TROYcd NF-kB luciferase reporter, 4 h. inhibition, % at 10 µM. 360,000 compounds, 0.98% hits;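 active = compounds whose plate-normalised and pattern-corrected inhibition of the luciferase reporter signal at the single screening dose is 50% or more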
Each line names hits and unclear results; the compound was inactive in the other large screens. In the library only some 4.7% were active in any assay of this set; here they are far more common.

O=C(c1cc2nc(-c3ccco3)cc(C(F)(F)F)n2n1)N1CCN(c2ccccn2)CC1	TWEAK-Fn14 inh 51
Cc1cccc(C)c1-n1nnnc1C1(C)CCC(=O)N1Cc1cccnc1 (stereo not given)	none (no result: EBV LMP1 NFkB, HSP90 inh, HSF1 inhib, HSF-1 act)
CC(C)CNC(=O)C1CCN(Cc2ccc(OCc3ccccc3)cc2)CC1	HSF1 inhib -60.6
O=S(=O)(Nc1nc2ccccc2nc1Nc1ccc2c(c1)OCO2)c1ccccc1	none
CCN(C(=O)COC(=O)Cc1cccc2ccccc12)C1CCS(=O)(=O)C1 (stereo not given)	none (no result: HSP90 inh, HSF1 inhib, HSF-1 act)
C[C@H]1COc2cc(N3CCC[C@H]3CO)ccc2S(=O)(=O)N1	none (no result: EBV LMP1 NFkB, HSP90 inh, HSF1 inhib, HSF-1 act)
O=C(CSc1nnc(-c2cccs2)o1)N1CCCc2ccccc21	HSF-1 act 68
CSc1ccc(C2C(C#N)=C(N)N(c3ccccc3)C3=C2C(=O)CCC3)cc1 (stereo not given)	HSF-1 act 58
Cn1c(=O)c2c(ncn2CC(=O)OCC(=O)NCc2ccc(F)cc2)n(C)c1=O	none (no result: HSP90 inh, HSF1 inhib, HSF-1 act)
COc1ccc(N2C(=O)CC(NNc3nc4ccccc4s3)C2=O)cc1 (stereo not given)	HSF-1 act 114 (no result: EBV LMP1 NFkB)
OC(c1ccco1)c1nc(-c2cccs2)cs1 (stereo not given)	none (no result: EBV LMP1 NFkB, HSP90 inh, HSF1 inhib, HSF-1 act)
COc1cc(/C=C2/NC(=O)N(Cc3ccccc3F)C2=O)ccc1O	HSF-1 act 107
Cc1ccc(CN(Cc2cc3cccc(C)c3[nH]c2=O)C(=S)NCCCN(C)C)cc1	none
Cc1ccc(S(=O)(=O)Nc2nc3ccccc3nc2Nc2cccc(S(=O)(=O)N3CCCC3)c2)cc1	TWEAK-Fn14 inh 69, TROY signal inh 54
CC(OC(=O)/C=C/c1ccc2ccccc2n1)C(=O)Nc1ccc(S(N)(=O)=O)cc1 (stereo not given)	HSF-1 act inconclusive, TWEAK-Fn14 inh 58.1 (no result: HSP90 inh)
CCCc1nc2oc3c(Cl)ncnc3c2c2c1CCCC2	none
O=C(Nc1ccc(Cn2cccn2)cc1)c1ccc(COc2ccc(Br)cc2)cc1	none
CCn1c2ccccc2nc2cc3c(cc21)c(Cl)c(=O)c1ccccc13	none (no result: HSP90 inh, HSF1 inhib, HSF-1 act)
C=C(C(=O)c1ccccc1)C(NC(C)(C)C)c1ccccc1 (stereo not given)	EBV LMP1 NFkB 91, TWEAK-Fn14 inh 96 (no result: HSP90 inh, HSF1 inhib, HSF-1 act)
O=c1c(Br)ccc(Br)cc1Br	TWEAK-Fn14 inh 104 (no result: HSP90 inh, HSF1 inhib, HSF-1 act)
N#Cc1nc(Nc2cccc(Cl)c2)c2ncn(C3CCCC3)c2n1	TWEAK-Fn14 inh 87 (no result: HSP90 inh, HSF1 inhib, HSF-1 act)
COCc1cc(C)nc(SCc2ccccc2)c1C#N	none
O=C(N/N=C/c1cn(-c2cccs2)nc1-c1ccccc1)c1ccccc1Br	none
N#Cc1ccc(NC(=O)COC(=O)c2cccc(S(=O)(=O)N3CCCC3)c2)cc1	none (no result: HSP90 inh, HSF1 inhib, HSF-1 act)
O=C(NCC1CC1)C1Cc2c(-c3ccc4c(c3)OCO4)ccnc2O1 (stereo not given)	none (no result: EBV LMP1 NFkB, HSP90 inh, HSF1 inhib, HSF-1 act)
Cc1cccc2sc(NC(=O)C3CCN(S(=O)(=O)c4cc([N+](=O)[O-])ccc4Cl)CC3)nc12	TWEAK-Fn14 inh 54
Nc1nc2c(ncn2-c2ccccc2)c(=O)[nH]1	none (no result: HSP90 inh, HSF1 inhib, HSF-1 act)
CC(=O)Oc1cc2cccc(OC(C)=O)c(=O)c2c(OC(C)=O)c1OC(C)=O	TWEAK-Fn14 inh 84.5
COc1ccc(CCN=C(NS(=O)(=O)c2ccccc2)c2ccccc2)cc1OC	HSF-1 act 59
CC(C)Cc1nc(N2CCN(C(=O)c3ccco3)CC2)c(C#N)c2c1CCCC2	TROY signal inh 53
CCC1CCCCN1CC(=O)c1c(C)[nH]c2ccc(OC)cc12 (stereo not given)	TWEAK-Fn14 inh 84.9
CCOC(=O)c1ccc(-n2[nH]c(-c3ccccc3)cc2=O)cc1	HSF1 inhib -72
N#CCC(=O)NNC(=S)Nc1ccccc1C(F)(F)F	TWEAK-Fn14 inh 65
c1nc(CCO[C@H]2CCCCO2)cc2cc3c(cc12)OCO3	TWEAK-Fn14 inh 92.1, TROY signal inh 60.4 (no result: HSP90 inh, HSF1 inhib, HSF-1 act)
Cc1cc(Br)cn2c(Cc3cccc(Cl)c3)c(-c3ccco3)nc12	TWEAK-Fn14 inh 68 (no result: EBV LMP1 NFkB, HSP90 inh, HSF1 inhib, HSF-1 act)
Cc1ccc(/C=C2\SC(=S)N(CCCC(=O)Nc3ccccc3C(=O)O)C2=O)cc1	TWEAK-Fn14 inh 84, TROY signal inh 83
CCC(c1nnnn1-c1ccc2c(c1)OCCO2)N1CCN(c2cccc(C)c2C)CC1 (stereo not given)	none (no result: EBV LMP1 NFkB, HSP90 inh, HSF1 inhib, HSF-1 act)
COc1ccc(CC(=O)N/N=C/c2cc(Br)cs2)cc1OC	TWEAK-Fn14 inh 67
Cc1cnc(C(=O)OC(C)C(=O)Nc2ccc(Oc3ccccc3)cc2)cn1 (stereo not given)	EBV LMP1 NFkB 71 (no result: HSP90 inh, HSF1 inhib, HSF-1 act)
Cc1cccc(CN2CCC(n3nccc3NC(=O)CCCc3ccccc3)CC2)c1	none (no result: HSP90 inh, HSF1 inhib, HSF-1 act)
CC(CN1CCN(CC(C)C(=O)c2ccccc2)CC1)C(=O)c1ccccc1 (stereo not given)	none (no result: HSP90 inh, HSF1 inhib, HSF-1 act)
OCCN(CCO)c1cc2c3ccccc3ccc2c2ccccc12	TWEAK-Fn14 inh 99, TROY signal inh 51 (no result: HSP90 inh, HSF1 inhib, HSF-1 act)
CCc1ccc(/C=C2\SC(=S)N(CCCC(=O)Nc3ccccc3C(=O)O)C2=O)cc1	TROY signal inh 75
CCC1OC(C(C)C)Cc2[nH][nH]c(=O)c21 (stereo not given)	none (no result: EBV LMP1 NFkB, HSP90 inh, HSF1 inhib, HSF-1 act)
O=C(Nc1nccs1)c1ccc2sc([C@H]3C[C@H](O)[C@@H](CO)O3)nc2c1	none (no result: EBV LMP1 NFkB, HSP90 inh, HSF1 inhib, HSF-1 act)
C=C(C)C(=O)Oc1ccc(N=Nc2ccc(C)cc2)ccc1=O	TWEAK-Fn14 inh 59 (no result: EBV LMP1 NFkB, HSP90 inh, HSF1 inhib, HSF-1 act)
O=C(NCc1ccco1)c1cccc2c(-c3ccc(F)c(F)c3)coc12	none (no result: EBV LMP1 NFkB, HSP90 inh, HSF1 inhib, HSF-1 act)
COC(=O)c1c(C)[nH]c(C(=O)OC(C)C(=O)NC2CCCCC2C)c1C (stereo not given)	none (no result: HSP90 inh, HSF1 inhib, HSF-1 act)
COc1cc(C(Nc2ccccn2)c2ccc3ccc(C)nc3c2O)cc(OC)c1O (stereo not given)	HSF-1 act 182.9
CCCCN1C(=O)C(CC(=O)NCc2cccc3ccccc23)CC(C(=O)N(C(C)C)C(C)C)=C1C (stereo not given)	none (no result: EBV LMP1 NFkB, HSP90 inh, HSF1 inhib, HSF-1 act)
COc1ccc(Cc2c(-c3cccc(Cl)c3)nc3ccc(Cl)cn23)c(C)c1	none (no result: EBV LMP1 NFkB, HSP90 inh, HSF1 inhib, HSF-1 act)
COC1=C(C)C(=O)C2=C(C1=O)C1C3CC4=C(C(=O)C(OC)=C(C)C4=O)C(CNC(=O)C(C)=O)N3C(C#N)C(C2)N1C (stereo not given)	EBV LMP1 NFkB 77, TWEAK-Fn14 inh 100, TROY signal inh 63 (no result: HSP90 inh, HSF1 inhib, HSF-1 act)
CC1(C(=O)NS(=O)(=O)c2ccc(Cl)cc2)CCN1C(=O)Cc1ccc(Cl)cc1Cl (stereo not given)	none (no result: EBV LMP1 NFkB, HSP90 inh, HSF1 inhib, HSF-1 act)
O=C(Nc1ccccc1-c1nnn(CC(=O)N2CCc3ccccc3C2)n1)C1CCC1	TWEAK-Fn14 inh 71 (no result: TROY signal inh)
Cc1cc2nc(NCCCO)n(CC(=O)c3cc(C(C)(C)C)c(O)c(C(C)(C)C)c3)c2cc1C	TWEAK-Fn14 inh 61 (no result: HSP90 inh, HSF1 inhib, HSF-1 act)
COc1ccc2cc(C3=CCCC3(C)C(=O)O)ccc2c1 (stereo not given)	none (no result: HSP90 inh, HSF1 inhib, HSF-1 act)
O=C(Nc1cccc(S(=O)(=O)C(F)(F)F)c1)[C@@H]1O[C@H](CO)[C@@H](O)[C@H]1O	none (no result: EBV LMP1 NFkB, HSP90 inh, HSF1 inhib, HSF-1 act)
COc1ccc(CS(=O)(=O)/C(Cl)=C(/Cl)C(=O)Nc2ccc(OC)nc2)cc1	EBV LMP1 NFkB 91, TWEAK-Fn14 inh 99, TROY signal inh 80
